Screening results (PubChem BioAssay)
CYP2C19 act: human CYP2C19 activators, primary screen, biochemical, luminescence | recombinant CYP2C19, luciferin-H EGE luminescence; stronger effect = higher value; 0 = fully inhibited enzyme, 1 = untreated enzyme | activation factor at 5 µM | 96,000 tested, under 10 active | AID 1025, 2008;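 active = activation factor of at least 2 at 5 µM in the primary screen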;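 also: 0 = wells with 2.5 mM tranylcypromine and 1 = vehicle-only wells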
CYP2C9 activ: human CYP2C9 activators, primary screen, biochemical, luminescence; recombinant CYP2C9, luciferin-H conversion; stronger effect = higher value; factor 1 = untreated enzyme, 0 = blocked; AID 1024, 2008; activation factor at 5 µM; actives 1.4% (n = 96,000); Cytochrome P450 2C9 (Homo sapiens), P11712;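 active = activation factor of 2 or more for CYP2C9 at a 5 µM dose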;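 also: 0 = sulfaphenazole-blocked wells and 1 = vehicle-only wells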
CYP2C19 inhib: blockers of cytochrome P450 2C19 activity – biochemical, luminescence, ADME assay, primary screen | P33261 | actives 21% (n = 96,000) | CYP2C19 Supersomes, luciferin-H EGE luminescence, 30 min | inhibition, % at 5 µM;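 active = CYP2C19 inhibition above a set limit at 5 µM in the primary screen, cut at about 50% in these data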;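 also: plate controls were negative control wells for no effect and 2.5 mM tranylcypromine positive control for full effect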
CYP2C9 inhib: blockers of cytochrome P450 2C9 activity – biochemical, luminescence, ADME assay, primary screen; P11712; CYP2C9 Supersomes, luciferin-H conversion; inhibition, % at 5 µM; actives 20% (n = 96,000); AID 777, 2007;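 active = blocking of liver enzyme CYP2C9 beyond about 50% at 5 µM, limit read from the data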
PLAP activator: PLAP enzyme activators, biochemical, luminescence, HTS; purified PLAP enzyme, luminescent substrate read-out; stronger effect = higher value; activation fold at 20 µM; Alkaline phosphatase, placental type (Homo sapiens), P05187; actives 1.2% (n = 96,000); in the data active = activation fold above about 2
Target sequence (P05187 whole entry, looked up): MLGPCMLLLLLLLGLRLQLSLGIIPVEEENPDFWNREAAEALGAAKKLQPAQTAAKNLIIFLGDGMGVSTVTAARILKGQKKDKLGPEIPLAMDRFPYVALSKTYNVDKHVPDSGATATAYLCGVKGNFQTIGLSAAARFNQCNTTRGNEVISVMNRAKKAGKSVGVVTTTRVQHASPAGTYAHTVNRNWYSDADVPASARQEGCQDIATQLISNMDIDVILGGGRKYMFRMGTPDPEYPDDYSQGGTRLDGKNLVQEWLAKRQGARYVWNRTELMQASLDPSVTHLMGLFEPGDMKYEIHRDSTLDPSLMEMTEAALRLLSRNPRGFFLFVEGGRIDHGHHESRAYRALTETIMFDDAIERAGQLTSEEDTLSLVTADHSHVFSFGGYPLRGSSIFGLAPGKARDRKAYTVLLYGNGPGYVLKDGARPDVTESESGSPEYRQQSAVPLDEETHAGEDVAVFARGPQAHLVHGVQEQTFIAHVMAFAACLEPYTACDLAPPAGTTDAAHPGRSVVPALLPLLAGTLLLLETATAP
Numbers without * were called inactive. In the library only some 31% were active in any assay of this set; here they are far more common.

SMILES | CYP2C19 act | CYP2C9 activ | CYP2C19 inhib | CYP2C9 inhib | PLAP activator
CSCC[C@H](NC(=O)OC(C)(C)C)C(=O)N1CCC(C(=O)N[C@@H](C)C(=O)O)CC1 | 1 | 1 | 4 | -1 | 1.2
O=C(c1ccco1)N1CCN(S(=O)(=O)c2ccc(F)cc2)CC1 | 0.5 | 0.9 | 53* | 14 | 0.9
NC(=O)Cn1nnc(-c2ccccc2NC(=O)c2cnccn2)n1 | 1.1 | 0.9 | -11 | 9 | 1
COc1ccc(S(=O)(=O)NC(CC(=O)NCc2ccco2)C(C)C)cc1 (stereo not given) | 0.4 | 0.8 | 61* | 20 | 1.2
Cc1ccc(C(=O)Nc2cccc(C(=O)O)c2)cc1S(=O)(=O)N1CCCCC1 | 0.5 | 0.4 | 47 | 57* | 1.5
CCOC(=O)N1CCN(S(=O)(=O)c2c(C)[nH]c(=O)[nH]c2=O)CC1 | 0.8 | 1.4 | 20 | -39 | 0.9
COC(=O)c1ccccc1NC(=O)c1cc(-c2ccc(C)cc2)on1 | 0.9 | 1.3 | 8 | -34 | 0.8
CC(C)C(NC(=O)C1CCCCC1)C(=O)NC1=NCCS1 (stereo not given) | 0.8 | 0.9 | 20 | 12 | 1.1
COc1ccc(-n2ccc(-c3nn(-c4cccc(C(F)(F)F)c4)ccc3=O)n2)cc1 | 0.2 | 0.2 | 82* | 83* | 1.3
CCCc1nc(SCc2ccccc2Cl)n[nH]1 | 0.7 | 1.1 | 31 | -12 | 2.2*
O=C(CSc1nc2ccccc2c(=O)n1-c1ccccc1)N1CCN(CCO)CC1 | 0.9 | 0.9 | 7 | 12 | 1.1
N=C1C(c2ccccc2)=C(O)CN1c1ccc2c(c1)OCO2 | 1.1 | 1.1 | -9 | -5 | 1.1
CCOC(=O)C1(C)/C(=N/Nc2ccccc2Cl)C(=O)C(=O)N1c1ccccc1 (stereo not given) | 1 | 0.9 | 4 | 6 | 1.3
O=C(NCc1n[nH]c(=S)n1-c1cccc(Cl)c1)c1ccc(S(=O)(=O)N2CCCC2)cc1 | 0.6 | 0.4 | 42 | 61* | 1.2
Cc1nn(C)c(N)c1C(O)(c1nccn1C)C(F)(F)F (stereo not given) | 1 | 1 | -2 | 4 | 1.1
NC1=NS(=O)(=O)NC1c1cccc(Cl)c1 (stereo not given) | 1.1 | 1.1 | -9 | -6 | 1
Cn1c(SC/C=C/c2ccccc2)nnc1-c1cnccn1 | 0.8 | 0.9 | 23 | 5 | 0.9
CCS(=O)(=O)N1CCN(C2CCC(C)CC2)CC1 (stereo not given) | 1 | 1.1 | -2 | -13 | 1.2
COc1ccc(CN(C#N)c2nc(SC)nc(N(C)C)n2)cc1 | 0.1 | 1.4 | 89* | -40 | 1.5
O=C(NC1(C(F)(F)F)C(=O)Nc2c1c(=O)[nH]c(=O)n2-c1ccccc1)c1cccnc1 (stereo not given) | 0.9 | 0.9 | 12 | 14 | 1.1
O=C1c2ccccc2C(=O)N1CCCc1nc2ccccc2c(=O)n1Cc1ccco1 | 0.9 | 0.9 | 7 | 14 | 0.9
CCSc1nnc(NC(=O)c2cccc3ccccc23)s1 | 1 | 0.9 | 3 | 15 | 1.1
Cc1ccc(NC(=O)c2ccco2)c(NC(=O)CN2C(=O)c3ccccc3C2=O)c1 | 1 | 0.9 | 2 | 12 | 1
O=C(CSc1nnnn1C1CCCCC1)Nc1ccc2c(c1)OCO2 | 0.8 | 0.5 | 25 | 53* | 1.2
Cc1cc(C)c2c(CC(=O)NCc3ccco3)coc2c1 | 0.1 | 1.6 | 89* | -58 | 0.8
SMILES | CYP2C19 act | CYP2C9 activ | CYP2C19 inhib | CYP2C9 inhib | PLAP activator
O=C(CSc1ccc(Cl)cc1)Nc1cccc(-c2nc3ncccc3o2)c1 | 1 | 0.5 | 4 | 51* | 0.8
COc1ccc(S(=O)(=O)N2CC3CCCN3c3ccc(C(F)(F)F)cc32)cc1 (stereo not given) | 0.3 | 0.7 | 73* | 32 | 0.7
COc1ccc(CCNS(=O)(=O)c2cn(C)c(=O)n(C)c2=O)cc1OC | 0.8 | 1 | 22 | 4 | 0.9
O=C(CCN1C(=O)C2CC=C(Cl)CC2C1=O)NCc1ccco1 (stereo not given) | 1.1 | 1 | -14 | -4 | 1.5
COC(Cn1c(C)c(C(C)=O)c(C(C)=O)c1C)OC | 1.1 | 1.2 | -7 | -16 | 1
CCOC(=O)Cn1nc(C)c(-c2ccccc2)c1N | 0.7 | 1 | 34 | 3 | 0.9
COc1ccccc1CNC(=O)C(C)NS(=O)(=O)c1ccccc1 (stereo not given) | 0.6 | 0.5 | 37 | 46 | 0.9
CN(C)c1ccc(/C=C/C(=O)c2cccc(Br)c2)cc1 | 0.1 | 0.6 | 93* | 44 | 0.5
COc1ccc(OC)c(NC(=O)c2cn(C)c(=O)c3cc(OC)c(OC)cc23)c1 | 0.7 | 0.3 | 32 | 74* | 1.4
CC1(C)Oc2ccc(C(=O)N3CCc4ccccc43)cc2N(CC(=O)N2CCCC2)C1=O | 0.8 | 0.7 | 23 | 34 | 1.6
Cc1nnc2n(-c3ccccc3)c(=O)c3c4c(sc3n12)COC(C(C)C)C4 (stereo not given) | 0.9 | 0.8 | 8 | 16 | 1.4
Cc1cc(NC(=O)CCC(=O)N(Cc2ccco2)C2(C(=O)NC3CCCCC3)CCN(C)CC2)no1 | 0.3 | 0.9 | 74* | 11 | 1.6
CCC1CCCCN1c1ccc([N+](=O)[O-])cc1/C=N/NC(=O)Cn1c2ccccc2c(=O)c2ccccc21 (stereo not given) | 1.1 | 0.5 | -7 | 49 | 1.3
Cc1ccc(CN2CCN(CC(=O)NC(C)CCc3ccccc3)C2=O)cc1 (stereo not given) | 0.4 | 0.3 | 58* | 67* | 1.7
CCOc1ccc(C(C)=O)cc1N1C(=O)C2C3C=CC(C3)C2C1=O (stereo not given) | 1 | 1 | 1 | -5 | 1
O=c1/c(=C/c2ccccn2)sc2nc3ccccc3n12 | 0.3 | 0.5 | 71* | 54* | 0.8
O=C(O)CCC(=O)N1CCc2cc(S(=O)(=O)NC3CCCC3)ccc21 | 1.2 | 1.1 | -16 | -7 | 1.1
CCc1nc(NCC2CCCO2)c2oc3ccccc3c2n1 (stereo not given) | 0.5 | 0.5 | 48 | 46 | 1.6
c1coc(CNc2nc(N3CCCCC3)nc3ccccc23)c1 | 0.8 | 0.8 | 16 | 24 | 1.6
FC(F)(F)c1nc(-c2cccs2)ncc1-c1nnnn1-c1ccc(Cl)cc1 | 1 | 0.5 | -3 | 52* | 0.9
COc1ccc2[nH]cc(CCN3C(=O)CCC3=O)c2c1 | 0.6 | 0.6 | 45 | 40 | 0.9
CCc1nc(SCc2cccnc2)c2c(=O)n(C)c(=O)n(C)c2n1 | 0.1 | 0.6 | 94* | 42 | 1.1
CCOC(=O)Cn1nnnc1CN(CCc1ccccc1)Cc1cc2cc(CC)ccc2[nH]c1=O | 0.6 | 0.3 | 44 | 72* | 1.6
CCOC(=O)COc1c(OC)cc(Cl)cc1C1Nc2ccccc2C(=O)N1c1cccc(C)c1 (stereo not given) | 0.1 | 0.1 | 95* | 95* | 1.2
CCCS(=O)(=O)N1CCN(C(=O)c2cc(OC)cc(OC)c2)CC1 | 0.3 | 0.9 | 71* | 11 | 1.1
